Data on six molecules can be found in PubChem BioAssay (NCATS).

Assay [1] in a line: MultiTox-Fluor Cytotoxicity Assay - LYMP1-002 - Dead Cells (AID 960; active means well fitted curve in the direction sought with a large enough effect; an effect the other way counts as inactive or inconclusive;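 further: 0% = DMSO and 100% = tetraoctylammonium bromide; nearly all actives have a fitted effect of over 60% in size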). The method in brief: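 Dead-cell fluorescence (Ex/Em 485/520) after 16 h compound exposure at 37 C of LYMP1-002 lymphoblastoid cells in complete medium; AC50 by Hill equation, with data scaled between DMSO and 15 uM tetraoctylammonium bromide.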
The target of assay [2] is Estrogen receptor (Homo sapiens) (UniProt P03372). Briefly: qHTS assay for small molecule antagonists of estrogen receptor alpha signaling (AID 588513; active means well fitted curve in the direction sought with a large enough effect in the signal ratio, with a control signal flat, not every such curve was filed as active; the % refers to the signal ratio; further: on the % scale 0 is the no-effect control and ±100 the full control effect). The gist of the method:
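Fluorescence from CCF4 substrate after 2 h at room temperature gave reporter activity; cells had been exposed to compound and 0.5nM 17-beta-estradiol for 18 h at 37 C. Hill-equation fitting yielded IC50 and maximal response.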
For orientation: Quantitative high-throughput screening tests each substance at several concentrations.

Assay [3] has the same target. Put plainly: qHTS assay for small molecule agonists of estrogen receptor alpha signaling (AID 588514).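 Further: 0% = vehicle only and 100% = reference agonist; nearly all actives have a fitted effect of over 70% in size.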 The gist of the method: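 EC50 and efficacy came from Hill fits of beta-lactamase reporter signal (CCF4 dye, 2 h at room temperature) scaled between DMSO and 20 nM 17-beta-estradiol. Agonist mode: HEK293 ER-alpha-UAS-bla cells in charcoal/dextran-stripped serum medium, 18 h compound exposure at 37 C.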

The target in assay [4] is Glucocorticoid receptor (Homo sapiens) (UniProt P04150). Put plainly: qHTS assay for small molecule agonists of glucocorticoid receptor signaling (AID 588532; active means well fitted curve in the direction sought with a large enough effect in the signal ratio, with a control signal flat; the % refers to the signal ratio;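 further: 100% = dexamethasone at 0.1 µM and 0% = DMSO only wells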). Particulars: HeLa MMTV-bla, beta-lactamase ratio, agonist, 18 h; stronger effect = higher value; percent of dexamethasone control, DMSO zero. The gist of the method: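 Agonist-mode qHTS: GRE-driven beta-lactamase in HeLa cells exposed 18 h to titrated compounds (up to 92 uM), then CCF4 ratio read after 2 h at RT; Hill-fitted EC50, efficacy relative to 0.1 uM dexamethasone.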
Glucocorticoid receptor (Homo sapiens), sequence (P04150 whole entry, looked up): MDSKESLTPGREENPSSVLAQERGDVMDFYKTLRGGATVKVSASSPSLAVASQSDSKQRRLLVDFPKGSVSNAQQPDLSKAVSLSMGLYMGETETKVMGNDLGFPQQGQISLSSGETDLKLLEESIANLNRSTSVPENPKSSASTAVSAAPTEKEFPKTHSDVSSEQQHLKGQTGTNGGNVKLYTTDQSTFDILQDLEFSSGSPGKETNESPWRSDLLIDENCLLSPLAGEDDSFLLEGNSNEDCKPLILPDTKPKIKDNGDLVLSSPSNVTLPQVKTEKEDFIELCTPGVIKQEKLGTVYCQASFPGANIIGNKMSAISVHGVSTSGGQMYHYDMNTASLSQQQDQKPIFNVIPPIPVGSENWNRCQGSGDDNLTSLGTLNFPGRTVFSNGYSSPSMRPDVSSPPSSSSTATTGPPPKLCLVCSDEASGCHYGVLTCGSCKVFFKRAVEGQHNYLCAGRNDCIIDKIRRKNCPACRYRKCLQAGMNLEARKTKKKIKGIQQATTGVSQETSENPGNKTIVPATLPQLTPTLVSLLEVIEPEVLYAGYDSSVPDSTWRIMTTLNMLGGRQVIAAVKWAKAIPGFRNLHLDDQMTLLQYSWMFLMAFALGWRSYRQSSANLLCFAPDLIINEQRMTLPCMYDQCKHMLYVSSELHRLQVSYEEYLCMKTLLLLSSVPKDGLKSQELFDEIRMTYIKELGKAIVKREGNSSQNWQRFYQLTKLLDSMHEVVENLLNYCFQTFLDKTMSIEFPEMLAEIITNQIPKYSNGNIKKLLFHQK

The target in assay [5] is Peroxisome proliferator-activated receptor gamma (Homo sapiens) (UniProt P37231). Briefly: qHTS assay for small molecule agonists of peroxisome proliferator-activated receptor gamma signaling (AID 588536; active means well fitted curve in the direction sought with a large enough effect in the signal ratio, with a control signal flat, not every such curve was filed as active; the % refers to the signal ratio;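 further: 0% = DMSO basal wells and 100% = rosiglitazone at 2 µM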). The gist of the method: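 Cells were plated and held 6–6.5 h at 37 C, then compounds were added as a titration series. After a further 16 h, CCF4 dye was loaded for 2 h at room temperature and emission at 460/530 nm recorded.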
Peroxisome proliferator-activated receptor gamma (Homo sapiens), sequence (P37231 whole entry, looked up): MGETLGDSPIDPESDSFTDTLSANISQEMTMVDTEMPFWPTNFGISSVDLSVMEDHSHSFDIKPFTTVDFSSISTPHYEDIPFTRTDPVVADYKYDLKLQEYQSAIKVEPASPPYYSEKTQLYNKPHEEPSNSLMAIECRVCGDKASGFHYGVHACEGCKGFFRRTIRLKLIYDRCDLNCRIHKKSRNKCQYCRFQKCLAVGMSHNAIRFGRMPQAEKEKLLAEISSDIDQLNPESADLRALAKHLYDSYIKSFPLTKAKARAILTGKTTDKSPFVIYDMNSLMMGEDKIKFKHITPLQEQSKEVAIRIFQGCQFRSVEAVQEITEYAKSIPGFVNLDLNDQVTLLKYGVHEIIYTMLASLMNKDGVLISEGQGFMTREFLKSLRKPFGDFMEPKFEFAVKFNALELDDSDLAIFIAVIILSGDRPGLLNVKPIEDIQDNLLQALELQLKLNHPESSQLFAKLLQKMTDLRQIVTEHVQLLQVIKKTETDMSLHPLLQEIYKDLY

The target of assay [6] is Vitamin D3 receptor (Homo sapiens) (UniProt P11473). Put plainly: qHTS assay for small molecule antagonists of vitamin D receptor signaling (AID 588541).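 Further: receptor activated by calcitriol during compound treatment; series mostly up to about 77 µM; on the % scale 0 is the no-effect control and ±100 the full control effect.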 The gist of the method:
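Antagonist-mode beta-lactamase reporter assay: HEK293T VDR-UAS-bla cells were exposed to titrated compound alongside 1-alpha,25-dihydroxyvitamin D3 at 3 nM final for 16 h. Values were normalized to the 50 nM agonist control and DMSO basal, with IC50 and efficacy from Hill equation fits.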

Assay [7] has the same target. Briefly: qHTS assay for small molecule agonists of vitamin D receptor signaling (AID 588543).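 Further: 0% = DMSO basal and 100% = reference agonist control.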 The gist of the method:
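Reporter cells (HEK293T, VDR-UAS-bla) were seeded in medium with 2% charcoal-stripped serum and incubated 5 h, then compounds in concentration series were added for 16 h at 37 °C. Stimulation was scaled between DMSO basal and 50 nM 1α,25-dihydroxyvitamin D3.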

Assay [8] in a line: qHTS assay for small molecule agonists of retinoid X receptor alpha signaling (AID 588544).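 On activation: 0% = DMSO basal wells and 100% = reference agonist.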 The settings on record: HEK293T RXRa-UAS-bla, beta-lactamase reporter, 18 h; 530 nm emission.
Assay [9] deals with Retinoic acid receptor RXR-alpha (Homo sapiens) (UniProt P19793). The assay is described as above.
Retinoic acid receptor RXR-alpha (Homo sapiens), sequence (P19793 whole entry, looked up): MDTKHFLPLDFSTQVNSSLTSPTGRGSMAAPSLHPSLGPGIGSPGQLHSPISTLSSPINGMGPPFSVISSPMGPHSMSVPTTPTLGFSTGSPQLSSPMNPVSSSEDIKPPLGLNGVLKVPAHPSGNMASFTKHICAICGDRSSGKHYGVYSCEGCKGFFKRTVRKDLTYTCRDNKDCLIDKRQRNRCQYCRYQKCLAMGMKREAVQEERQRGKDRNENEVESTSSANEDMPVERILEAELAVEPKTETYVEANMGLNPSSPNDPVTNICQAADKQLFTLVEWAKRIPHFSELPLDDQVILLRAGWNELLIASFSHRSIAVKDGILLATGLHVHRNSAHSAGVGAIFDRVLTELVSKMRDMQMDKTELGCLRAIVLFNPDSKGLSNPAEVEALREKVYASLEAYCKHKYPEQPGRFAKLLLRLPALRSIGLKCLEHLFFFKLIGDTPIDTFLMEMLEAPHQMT
The target in assay [10] is Thyroid hormone receptor beta (Homo sapiens) (UniProt P10828). Briefly: qHTS assay for small molecule antagonists of thyroid hormone receptor beta signaling (AID 588547; active means well fitted inhibition curve with a large enough effect in the signal ratio, with a control signal flat, not every such curve was filed as active; the % refers to the signal ratio;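 further: cells stimulated with 0.4 nM T3 agonist during compound exposure; series mostly up to about 77 µM; on the % scale 0 is the no-effect control and ±100 the full control effect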). Particulars: TR-UAS-bla HEK293, beta-lactamase ratio, antagonist mode, 18 h. The gist of the method:
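Inhibition of T3-driven (0.4nM final) beta-lactamase reporter activity was measured over 0.59 nM to 92 uM compound after 18 h at 37 C. The cells were GripTite HEK293 TR-UAS-bla in charcoal/dextran-stripped serum, with CCF4 ratio read-out and IC50 from Hill fits.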

The target in assay [11] is Voltage-gated inwardly rectifying potassium channel KCNH2 (Homo sapiens) (UniProt Q12809). Put plainly: qHTS Assay for Small Molecule Inhibitors of the Human hERG Channel Activity (AID 588834; active means well fitted curve in the direction sought with a large enough effect; an effect the other way counts as inactive or inconclusive;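 further: top concentration of the series differs between compounds; on the % scale 0 is the no-effect control and ±100 the full control effect; lower thallium flux fluorescence means stronger hERG block; nearly all actives have a fitted effect of over 50% in size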). The method in brief: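 Step 1: BacMam hERG transduction of U2OS, 4 hrs RT. Step 2: overnight 37 °C, plate 2000 cells/well, 4 hr. Step 3: FluxOR load, compound 10 min, stimulate, read fluorescence.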
Voltage-gated inwardly rectifying potassium channel KCNH2 (Homo sapiens), sequence (Q12809 whole entry, looked up): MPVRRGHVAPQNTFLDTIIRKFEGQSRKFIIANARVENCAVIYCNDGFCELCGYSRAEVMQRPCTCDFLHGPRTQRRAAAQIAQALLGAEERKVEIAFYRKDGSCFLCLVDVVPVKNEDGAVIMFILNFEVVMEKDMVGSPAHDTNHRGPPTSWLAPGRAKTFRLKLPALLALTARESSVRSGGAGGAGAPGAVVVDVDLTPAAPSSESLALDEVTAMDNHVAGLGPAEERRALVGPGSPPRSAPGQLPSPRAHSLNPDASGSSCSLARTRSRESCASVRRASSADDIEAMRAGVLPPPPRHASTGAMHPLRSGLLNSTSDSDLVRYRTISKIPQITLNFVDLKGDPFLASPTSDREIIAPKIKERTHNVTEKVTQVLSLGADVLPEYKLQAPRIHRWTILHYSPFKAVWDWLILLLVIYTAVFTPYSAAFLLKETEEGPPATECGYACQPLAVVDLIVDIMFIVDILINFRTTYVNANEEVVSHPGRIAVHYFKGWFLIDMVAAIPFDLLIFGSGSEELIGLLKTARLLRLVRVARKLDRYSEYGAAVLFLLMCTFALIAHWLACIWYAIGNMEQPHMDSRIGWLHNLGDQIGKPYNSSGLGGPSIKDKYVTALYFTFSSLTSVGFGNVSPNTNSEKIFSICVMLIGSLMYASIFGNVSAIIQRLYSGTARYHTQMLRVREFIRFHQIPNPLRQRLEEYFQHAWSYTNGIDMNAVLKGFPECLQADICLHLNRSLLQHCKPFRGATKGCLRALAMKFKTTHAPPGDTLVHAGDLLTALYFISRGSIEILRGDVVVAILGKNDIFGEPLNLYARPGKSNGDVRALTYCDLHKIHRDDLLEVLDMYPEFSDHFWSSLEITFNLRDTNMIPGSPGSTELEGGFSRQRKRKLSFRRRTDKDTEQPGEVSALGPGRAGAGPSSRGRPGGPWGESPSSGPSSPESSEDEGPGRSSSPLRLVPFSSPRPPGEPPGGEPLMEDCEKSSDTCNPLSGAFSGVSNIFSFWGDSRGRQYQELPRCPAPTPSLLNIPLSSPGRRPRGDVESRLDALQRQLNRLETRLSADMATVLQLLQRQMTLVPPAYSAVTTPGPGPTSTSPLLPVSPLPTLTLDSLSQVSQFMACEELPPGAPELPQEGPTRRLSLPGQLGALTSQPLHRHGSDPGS

Assay [12] in a line: qHTS assay for small molecule disruptors of the mitochondrial membrane potential - 1 hr assay (AID 651754). Further: on the % scale 0 is the no-effect control and ±100 the full control effect; nearly all actives have a fitted effect of over 35% in size. The method in brief:
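Mitochondrial potential in living HepG2 cells after 1 hr compound treatment at 37C was read with Mito-MPS dye added for a further 30 min. Red aggregate and green monomer fluorescence were measured; loss of potential leaves dye as cytoplasmic monomers.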

For assay [13], the target named is Tumor necrosis factor (Homo sapiens) (UniProt P01375). Put plainly: qHTS assay to identify small molecules that stimulate Tumor Necrosis Factor-alpha (TNF-alpha) secretion (AID 651757; active means well fitted curve in the direction sought with a large enough effect in the signal ratio; the % refers to the signal ratio; further: 0% is about no effect). The method in brief:
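Secreted TNF-alpha quantified by TR-FRET sandwich of two labeled anti-TNF-alpha antibodies, incubated 3 hr at room temperature. Preceded by 17 hr, 37 C compound treatment of THP-1 cells at 3000 cells/well.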

Assay [14] in a line: qHTS assay for environmental chemicals that activate the Aryl hydrocarbon Receptor (AhR) signaling pathway (AID 651777; active means well fitted curve in the direction sought with a large enough effect; an effect the other way counts as inactive or inconclusive; further: % of control where 0% means no effect; nearly all actives have a fitted effect of over 15% in size). Particulars: 1A2-DRE human hepatoma cells, luciferase, 24 h; activation: stronger effect = higher value. The gist of the method: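 Stable CYP1A2 promoter/DRE-luciferase human hepatoma line treated 24 hr; One-Glo luminescence, 30 min RT.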
Assay [15] is described as follows: qHTS assay for small molecule agonists of the antioxidant response element (ARE) signaling pathway measured by Nrf2-dependant transcriptional activity (AID 720636; active means well fitted curve in the direction sought with a large enough effect in the repeat runs; an effect the other way counts as inactive or inconclusive;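 further: HepG2 cells with an ARE-driven luciferase reporter; % of control where 0% means no effect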). The method in brief: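 Reporter gene assay, HepG2 ARE-luc: 16 hr compound, 37 C, 5% CO2; read-out luciferase luminescence.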
Assay [16] in a line: qHTS assay for small molecule antagonists of the retinoid-related orphan receptor gamma (ROR-gamma) signaling pathway - cell viability counter screen (AID 720652; active means well fitted curve in the direction sought with a large enough effect in the repeat runs; an effect the other way counts as inactive or inconclusive;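 further: series mostly up to about 92 µM; compound exposure lasted 16 hr before ATP read; on the % scale 0 is the no-effect control and ±100 the full control effect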). The method in brief: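 Cytotoxicity counter screen: intracellular ATP (CellTiter-Glo luminescence) measured in the doxycycline-induced CHO RORE-luciferase reporter line after 16 hr compound exposure at 37 C, 5% CO2.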

For assay [17], the target named is Nuclear receptor subfamily 1 group I member 2 (Rattus norvegicus) (UniProt Q9R1A7). Put plainly: qHTS assay for small molecule activators of the rat pregnane X receptor (rPXR) signaling pathway (AID 651751; call rule not given here; further: 0% is about no effect). Particulars: rPXR reporter cells, luciferase (One-Glo), 24 h.
Nuclear receptor subfamily 1 group I member 2 (Rattus norvegicus), sequence (Q9R1A7 whole entry, looked up): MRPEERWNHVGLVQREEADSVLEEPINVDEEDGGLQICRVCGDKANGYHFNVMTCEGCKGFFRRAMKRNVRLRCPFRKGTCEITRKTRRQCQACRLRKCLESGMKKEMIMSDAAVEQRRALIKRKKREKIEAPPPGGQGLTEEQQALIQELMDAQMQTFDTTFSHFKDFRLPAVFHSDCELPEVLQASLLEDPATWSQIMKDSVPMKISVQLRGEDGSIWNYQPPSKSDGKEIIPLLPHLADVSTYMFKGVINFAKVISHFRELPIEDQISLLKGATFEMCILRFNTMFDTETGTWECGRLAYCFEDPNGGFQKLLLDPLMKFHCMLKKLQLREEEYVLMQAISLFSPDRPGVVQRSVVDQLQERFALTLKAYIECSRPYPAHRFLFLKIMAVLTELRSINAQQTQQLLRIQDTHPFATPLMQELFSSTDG
A short description of assay [18]: MultiTox-Fluor Cytotoxicity Assay - LYMP1-001 - Live Cells (AID 947; active means well fitted curve in the direction sought with a large enough effect; an effect the other way counts as inactive or inconclusive;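 further: 0% = DMSO only and full inhibition = tetraoctylammonium bromide control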).
Assay [19] in a line: qHTS assay for small molecule activators of the p53 signaling pathway (AID 651743; active means well fitted activation curve with a large enough effect in the signal ratio, not every such curve was filed as active; the % refers to the signal ratio; further: potency means the concentration at half of the fitted maximal effect; on activation: series mostly up to about 92 µM; % of control where 0% means no effect). Particulars: HCT-116 p53RE-bla, beta-lactamase FRET ratio, 16 h; activation: stronger effect = higher value. The gist of the method: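 After 16 hours compound treatment at 37 C, HCT-116 cells stably expressing p53RE-driven beta-lactamase were loaded with LiveBLAzer B/G FRET substrate for 2 hours at room temperature. Fluorescence intensity served as the p53 activation read-out.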

A short description of assay [20]: qHTS assay for small molecule activators of the human pregnane X receptor (PXR) signaling pathway (AID 720659; call rule not given here; further: 0% is about no effect).

Several values for one entry are separate records, joined by “and”; a condition that tells them apart may be missing. Equal entries are not always repeated. Inconclusive results are not listed. Activity calls are given as the source filed them. Unless noted, the call rests on the fitted dose curve.

Thyroid hormone receptor beta (Homo sapiens), sequence (P10828 whole entry, looked up): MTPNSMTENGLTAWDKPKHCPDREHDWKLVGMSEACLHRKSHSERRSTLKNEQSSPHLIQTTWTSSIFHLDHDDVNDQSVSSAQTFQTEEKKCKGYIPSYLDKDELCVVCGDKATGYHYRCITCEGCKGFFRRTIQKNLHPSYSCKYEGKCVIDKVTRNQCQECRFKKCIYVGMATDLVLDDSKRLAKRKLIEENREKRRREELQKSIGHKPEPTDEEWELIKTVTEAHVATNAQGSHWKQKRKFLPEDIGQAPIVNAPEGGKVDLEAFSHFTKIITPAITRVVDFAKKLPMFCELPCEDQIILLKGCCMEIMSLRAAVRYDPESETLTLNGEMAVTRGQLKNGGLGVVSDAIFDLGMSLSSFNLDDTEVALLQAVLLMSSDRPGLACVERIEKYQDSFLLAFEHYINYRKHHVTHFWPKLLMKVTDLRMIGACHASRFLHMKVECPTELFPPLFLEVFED
Tumor necrosis factor (Homo sapiens), sequence (P01375 whole entry, looked up): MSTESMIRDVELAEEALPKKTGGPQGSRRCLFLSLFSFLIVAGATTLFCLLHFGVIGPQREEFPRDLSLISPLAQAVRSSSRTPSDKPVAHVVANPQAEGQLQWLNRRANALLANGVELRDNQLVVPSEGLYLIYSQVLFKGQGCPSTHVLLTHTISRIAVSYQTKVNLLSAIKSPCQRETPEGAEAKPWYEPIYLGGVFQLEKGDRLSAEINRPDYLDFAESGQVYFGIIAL
Vitamin D3 receptor (Homo sapiens), sequence (P11473 whole entry, looked up): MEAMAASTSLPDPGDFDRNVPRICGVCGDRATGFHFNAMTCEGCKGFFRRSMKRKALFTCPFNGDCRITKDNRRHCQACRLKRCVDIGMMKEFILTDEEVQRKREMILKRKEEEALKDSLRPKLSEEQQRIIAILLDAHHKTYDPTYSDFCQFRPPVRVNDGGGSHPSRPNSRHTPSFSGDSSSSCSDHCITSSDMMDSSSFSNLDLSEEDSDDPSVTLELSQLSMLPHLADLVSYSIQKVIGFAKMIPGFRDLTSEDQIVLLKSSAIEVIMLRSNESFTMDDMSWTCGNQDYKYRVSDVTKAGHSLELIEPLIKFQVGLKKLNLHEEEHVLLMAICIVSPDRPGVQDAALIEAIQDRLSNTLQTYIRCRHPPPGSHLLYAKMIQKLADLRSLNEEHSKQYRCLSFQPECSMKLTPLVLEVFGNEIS

With `Cc1ccc(N)c([N+](=O)[O-])c1`, the Potency entry in [1], in [2], in assay [3], in [11], in [12] and in assay [15] was “inactive” in each case. Further, the Potency entry in assay [16] was “inactive”. The activation is 2.77% (inactive) and 13.2% (inactive) in assay [4]; 2.83% (inactive) and 1.74% (inactive) in assay [14]. In addition, the result in assay [5], in assay [6], in [7], in assay [9] and in assay [13] was inactive. Besides, the max response in assay [8] was -17.4% and -9.33%; in [17], -2.15% (inactive) and -2.21% (inactive). Also, in [10], the activity change % (negative = inhibition) is -3.23% (inactive).

Consider `CN(C)CCCCCCN(C)C`, for which the Potency result in [18], in [1], in [12], in assay [15] and in assay [16] was “inactive” each time. Besides, the outcome in assay [5], in assay [6], in assay [7], in assay [9] and in assay [13] was inactive. For the same molecule, the max response in assay [8] was -13.8%. In [10], the activity change % (negative = inhibition) is 5.32% (inactive). Further, the activation in assay [19] was -2.74% (inactive); in assay [14] it was 1.69% (inactive).

Turning to `c1ccccc1`, the Potency result in assay [18], in assay [1], in [2], in [3], in assay [12] and in [15] was “inactive” throughout. Besides, the activation in assay [4] is -2.25% (inactive) [middle of 4 runs]; in assay [19] it was 0.891% (inactive) [middle of 4 runs]. In addition, the result in assay [5], in assay [6], in [7] and in assay [13] was inactive.

Regarding `S=C1NC=NC2N=CNC12` (configuration not stated), the Potency result in [18], in assay [1], in assay [11], in assay [12] and in [15] was “inactive” throughout. The result in [7] and in assay [20] was inactive. Besides, the Potency in [19] is 10 µM (active). Moreover, the activation in [14] was -2.14% (inactive). For the same molecule, the max response in assay [17] was -8.03% (inactive).

Turning to `CCCCC(CC)CN` (configuration not stated), the Potency entry in assay [18], in [1], in assay [2], in [3], in [11] and in assay [12] was “inactive” each time. For the same molecule, the Potency entry in assay [15] and in assay [16] was “inactive” each time. Further, the activation was -3.51% (inactive) and -4.52% (inactive) in [4]; -5.5% (inactive) and 1.33% (inactive) in assay [19]; 0.546% (inactive) and 3.21% (inactive) in assay [14]. The molecule was called inactive in assay [5], in assay [6], in [7], in [9], in assay [13] and in assay [20]. The max response in [8] was -5.69% and -12.2%; in [17], 1.98% (inactive) and 0.48% (inactive). In assay [10], the activity change % (negative = inhibition) was 20% (inactive) and -6.26% (inactive).

As for `COCC(=O)O`, the Potency entry in assay [18], in assay [1], in assay [2], in [3], in assay [11] and in assay [12] was “inactive” throughout. Also, the Potency entry in assay [15] and in assay [16] was “inactive” throughout. The activation is 1.9% (inactive) and -4.38% (inactive) in assay [4]; 0.0042% (inactive) and -6.16% (inactive) in assay [19]; -1.91% (inactive) and 0.0528% (inactive) in [14]. Also, the outcome in assay [5], in assay [6], in assay [7], in assay [9] and in assay [13] was inactive. In addition, the max response is 0.473% and -13.2% in assay [8]; 1.77% (inactive) and 0.862% (inactive) in assay [17]. Also, the activity change % (negative = inhibition) in [10] was -5.02% (inactive) and -7.68% (inactive).
